In PubChem BioAssay AID1063 (University of Pittsburgh Molecular Library Screening Center, 2008):
Screen size: about 200,000 compounds; about 18,000 (9%) were called active. The entries come from a sample that favours actives as a whole. Values without a mark were called inactive. No stated cut-off is given here; in the data, active means inhibition above about 50%; inactive means the rest.

Assay: antileishmanial activity against promastigotes – primary screen (AID 1063);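 further: promastigotes grown with compound for 44 hours at 28 °C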
Settings: Leishmania major promastigotes, resazurin fluorescence viability; at 10 µM; active compounds read high

Row | Structure (SMILES) | inhibition
1 | Cc1cc(C(=O)Cn2cnc3cc([N+](=O)[O-])ccc3c2=O)c(C)n1CC1CCCO1 (stereo not given) | -3.96%
2 | CCNC(=O)COC(=O)CCNC(=O)c1cccc(C)c1 | -5.94%
3 | CCO[C@@H]1OC(C(=O)N2CCOCC2)=C[C@H](C)[C@H]1CCCO | -9.37%
4 | COc1ccccc1OCCC(=O)OCC(=O)NC(=O)NC(C)(C)C | -5.7%
5 | O=C(CCN1C(=O)C2C3C=CC(C3)C2C1=O)Oc1ccc2ccccc2c1 (stereo not given) | 24%
6 | Cc1cc(N2CCN(Cc3ccc4c(c3)OCO4)CC2)n2ncnc2n1 | 12.7%
7 | Oc1ccc(Br)cc1C=Nc1ccc2[nH]ncc2c1 | -4.98%
8 | S=c1[nH]nc(Nc2ccccc2)s1 | -10.1%
9 | COc1ccc(Cl)cc1C(=O)NNC(=S)NC1CCCC1 | 17.1%
10 | Cc1ccc(-c2nn(-c3ccccc3)cc2/C=N/NC(=O)c2ccc3c(c2)OCO3)cc1 | 8.23%
11 | COc1ccc(Nc2nc(-c3ccccc3)cs2)cc1 | -2.02%
12 | Cc1cc(C)n(CC(O)CN(c2ccccc2)S(=O)(=O)c2ccc3ccccc3c2)n1 (stereo not given) | 61.1% (active)
13 | O=C(COc1ccc(S(=O)(=O)N2CCCCC2)cc1)NCc1ccccn1 | -4.35%
14 | COC(=O)c1nc(NC(=O)c2ccc(F)cc2)n[nH]1 | -2.13%
15 | CCCn1c(NC(=O)C23CC4CC(CC(O)(C4)C2)C3)nc2ccccc21 | -1.31%
16 | COC(=O)[C@H](C)NC(=O)Nc1ccc(OC(F)(F)F)cc1 | -4.5%
17 | O=C(COC(=O)/C=C/c1cccc(Cl)c1)NCCc1ccccc1 | 53.4% (active)
18 | CCCC1CCC(=NNC(=S)NCCc2ccccc2)CC1 (stereo not given) | -9.55%
19 | COc1ccc(C(=O)COC(=O)c2ccc3ccccc3n2)cc1 | -7.38%
20 | CCn1c(CNc2ccc(OC)cc2)nnc1SCC(=O)c1ccc(OC)cc1 | 70.5% (active)
21 | CCCC(O)(c1ccc(OC)cc1)C(CN(C)C)c1ccccc1 (stereo not given) | -1.91%
22 | O=C(CSc1nnc(-c2cccs2)n1-c1ccccc1)N1CCN(C(=O)c2ccco2)CC1 | -10.5%
23 | COC(=O)c1c(CCl)noc1C(=O)NC(C)C | 100% (active)
24 | CCCOc1ccc(C(=O)NCCc2ccccc2)cc1 | 7.66%

Row | Structure (SMILES) | inhibition
25 | CCC(C)(C(=O)Nc1ccccc1C)N(C(=O)CNC(C)=O)c1ccc(C)cc1 (stereo not given) | -4.62%
26 | Cc1cc(C)nc(SCC(=O)N(C)C)n1 | -4.86%
27 | COCCCNC(=O)C1CCC(CNS(=O)(=O)c2ccc(OC)cc2)CC1 (stereo not given) | -4.6%
28 | COc1cccc(/C=N/Nc2ncc(C(F)(F)F)cc2Cl)c1O | 28.2%
29 | COc1cc(/C=N/NC(=O)c2ccccc2)ccc1OS(=O)(=O)c1ccccc1 | 1.2%
30 | CCCOc1ccc(C2NC(=O)NC(c3ccccc3)=C2C(C)=O)cc1OCC (stereo not given) | 71.8% (active)
31 | COc1ccc(C)cc1NC(=S)Nc1ccccc1SC | 5.88%
32 | N#Cc1cc([N+](=O)[O-])ccc1Oc1cccc(/C=N/NC(=O)c2ccc(Cl)cc2)c1 | 15.7%
33 | Cc1cccc2cc(CN(Cc3nnnn3Cc3ccccc3)C3CCCC3)c(=O)[nH]c12 | 36.7%
34 | Cn1c(N)c(C(=O)COC(=O)/C=C/c2ccc(OC(F)F)cc2)c(=O)n(C)c1=O | -9.55%
35 | CC(C)c1csc(CN2CCC(CO)(Cc3ccccc3)CC2)n1 | 14.2%
36 | CC[N+]1(CC)CC2=Cc3ccccc3CC2C1 (stereo not given) | -4.49%
37 | CCc1cccc(OC2OC(CO)C(O)C(O)C2NC(C)=O)c1 (stereo not given) | -8.46%
38 | O=C(Cn1nnc2ccccc2c1=O)NCc1ccc(Cl)cc1 | -4.83%
39 | CCOC(=O)CN(Cc1ccc(OC)c(OC)c1)S(=O)(=O)c1ccc(OC)cc1 | 0.46%
40 | O=C(C1CCCN1S(=O)(=O)c1ccc(Br)cc1)N1CCOCC1 (stereo not given) | 1.18%
41 | Cc1ccc(N=Nc2c(C)[nH]n(-c3ccccc3)c2=O)cc1 | -5.3%
42 | CC(=O)N1c2ccccc2N(Cc2ccc([N+](=O)[O-])cc2)C(=O)C1(C)C | 51.9% (active)
43 | Cc1nc(N)c(Br)c(C)c1Br | 1.28%
44 | CCCCCCCC1(C)NC(=O)N(CC(=O)Nc2cc(C)on2)C1=O (stereo not given) | 20.5%
45 | COc1ccc(C2CC(c3ccccc3)=NN2C(=O)CSc2nccc(=O)[nH]2)cc1 (stereo not given) | -0.2%
46 | Cc1cc(C)cc(OCC(=O)Nc2ccc(S(=O)(=O)Nc3ccccn3)cc2)c1 | 7.3%
47 | NC(=O)C1CCN(C(=O)COc2cccc3cccnc23)CC1 | -6.58%
48 | Cn1nc(-c2ccccc2)c(-c2nc(-c3ccc(Cl)cc3)no2)c1Cl | -4.1%

Row | Structure (SMILES) | inhibition
49 | CC[n+]1c(C)n(-c2ccccc2)c2ccc(NC(C)=O)cc21 | 98.2% (active)
50 | Cc1ccc(NC(=O)C(=O)NCC2CCN(C(=O)c3cccc([N+](=O)[O-])c3)CC2)cc1 | 23%
51 | COc1ccc(/C=C/C(=O)NC(=S)NN2CCCCC2c2cccnc2)cc1 (stereo not given) | 69.9% (active)
52 | CCN=c1sc(C(=O)Nc2ccccc2)c(C)n1CC | -3.21%
53 | CC(=O)N1C(C)c2ccccc2C(C)(C)CC12CCCCC2 (stereo not given) | 10.5%
54 | Cc1ccc(C)c(NC(CC(=O)c2ccccc2)C(=O)OCC(=O)c2cccs2)c1 (stereo not given) | 17.1%
55 | CCOc1ccc(OCc2cccc(C(=O)N(CC)CC)c2)cc1 | 0.53%
56 | c1ccc(C(c2ccccc2)N2CCN(Cc3nnnn3C3CCCCC3)CC2)cc1 | 9.22%
57 | CS(=O)(=O)Nc1ccc(C2=NN(S(C)(=O)=O)C(c3cccs3)C2)cc1 (stereo not given) | 0.6%
58 | Cc1ccc(NC(=O)CSc2nnc(COc3ccccc3C)o2)cc1 | -2.82%
59 | CC(C)OCCCNC(=O)c1cc(Sc2ccc(F)cc2)nc2ccccc12 | 50.2% (active)
60 | Clc1ccc(CN2CCN(/N=C/c3cccnc3)CC2)cc1 | 8.51%
61 | CC1=C(C(N)=O)C(c2sccc2C)n2nnnc2N1 (stereo not given) | -2.53%
62 | O=C(Nc1ccc2c(c1)OCCO2)c1ccc(Cl)c(S(=O)(=O)N2CCCCC2)c1 | -0.95%
63 | Cc1nc(N2CCOCC2)sc1C(=O)NN | 7.46%
64 | Cc1cccc(NC(=S)N2CCCC(c3nc4ccccc4[nH]3)C2)c1 (stereo not given) | 99.1% (active)
65 | O=C1CCCCC(=O)c2ccccc2N1 | 0.26%
66 | CCOC(=O)c1c(C)[nH]c(=S)c(C#N)c1-c1ccccc1 | -3.7%
67 | COc1cccc(Cn2cnc3c([N+](=O)[O-])c(C)c(C)cc32)c1 | 12.1%
68 | O=C(CSc1nnc(-c2ccncc2)n1-c1ccc(Cl)cc1)Nc1ccc(C(=O)O)cc1 | -7.6%
69 | O=C(COc1ccc(-c2ccccc2)cc1)NN=C1CCCC1 | -3.72%
70 | COc1ccc(CN2CN(C(C)C)CSC2=S)cc1 | 96.4% (active)
71 | CCCCCC(=O)Nc1ccc2oc(-c3ccncc3)nc2c1 | 96.4% (active)
72 | Cc1ccc(Cl)c(NC(=O)CN2CCN(C=O)CC2)c1 | -1.88%

Row | Structure (SMILES) | inhibition
73 | CCn1c(N)c(Br)c(=O)[nH]c1=O | -8.78%
74 | CCc1nnc(NC(=O)CSc2nc(SC)ns2)s1 | -6.1%
75 | CCOC(=O)Cc1ncccc1C(=O)Nc1ccc(OC(F)(F)F)cc1 | -5.35%
76 | O=C(CC1CCCCC1)NCc1ccc(F)cc1 | -12.7%
77 | CC(=O)N1CCN(c2ccc(NCc3ccc(C(C)C)cc3)cc2)CC1 | 81.4% (active)
78 | Cc1cccc(NC(=O)c2sc(-c3ccccc3)nc2-c2ccc([N+](=O)[O-])cc2)c1 | 99.5% (active)
79 | O=C(CSc1cccc[n+]1[O-])c1ccc(-c2ccccc2)cc1 | -8.44%
80 | COC(=O)CCNc1ccc2c(c1)OCCO2 | -0.44%
81 | Cc1[nH][nH]c(=O)c1C(c1ccc2c(c1)OCO2)c1c(C)[nH][nH]c1=O | 25.9%
82 | CC1CCCCN1C(=S)NCc1ccccc1 (stereo not given) | -0.34%
83 | CCCOc1cc(C)c(S(=O)(=O)n2nnc3ccccc32)cc1C | -5.25%
84 | CCOC(=O)c1sc2nc(CSc3ccccc3)[nH]c(=O)c2c1C | 14.1%
85 | COCCNC(=O)CCCn1c(=O)c2ccccc2n(Cc2cccc([N+](=O)[O-])c2)c1=O | 4.7%
86 | Cc1c(-c2cccc(Cl)c2)nc2ccccc2c1C(=O)OCC(=O)N(C)C1CCS(=O)(=O)C1 (stereo not given) | 30.9%
87 | Fc1ccccc1/C=C1\CCCC2=C1Nc1ncnn1C2c1ccccc1F (stereo not given) | 98.9% (active)
88 | Cc1cc(Cl)ccc1OCCCC(=O)NCc1ccncc1 | -0.52%
89 | O=C(NC1CCN(Cc2ccccc2)CC1)c1cc(Br)c(Br)[nH]1 | 60.3% (active)
90 | COc1ccc(C2CC(c3ccc(Cl)cc3Cl)Nc3nc(N)nn32)cc1OC (stereo not given) | -5%
91 | O=C(NCC(O)c1ccc([N+](=O)[O-])cc1)C1CCCCC1 (stereo not given) | -8.78%
92 | Cc1ccc(NC(=O)C2(N3CCC3=O)CCCCC2)cc1 | -5.4%
93 | Cc1nn(-c2ncc(C(F)(F)F)cc2Cl)c(=O)n1-c1ccccc1 | -12.9%
94 | COc1ccc(C2CC(c3ccccc3)=NN2C(=O)c2ccc(Cl)c([N+](=O)[O-])c2)cc1 (stereo not given) | 31.9%
95 | CC(C)OC(=O)Cn1nc(C(F)(F)F)c2c1CCCC2 | -5.66%
